This is a sample that favours compounds with a hit; in the whole collection about 2.4% have one here.
Pol kappa inh-1 = qHTS for Inhibitors of Polymerase Kappa. DNA polymerase kappa (Homo sapiens), Q9UBT6. purified Pol kappa, fluorescent DNA synthesis assay, 10 min. Potency, µM (series often up to 107 µM), for inactives: top-dose activity, negative = inhibition, usual class: inhibitors. 0.53% of 400,000 active. AID 588579, 2011; also: % is scaled to controls: 0 for no effect and ±100 for the full control effect
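Here, compound and 10 nM enzyme are combined for 15 min at room temperature; adding 50 nM substrate (final) starts DNA synthesis, tracked by fluorescence at 0 and 10 min against buffer-only wells.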
WRN helicase inh-1 = qHTS for Inhibitors of WRN Helicase. 0.46% of 360,000 active. AID 651768, 2012. Bifunctional 3'-5' exonuclease/ATP-dependent helicase WRN (Homo sapiens), Q14191. WRN helicase unwinding, fluorescent forked duplex, kinetic. Potency, µM (doses to about 114 µM), without a hit: at the highest dose activity change, negative = inhibition, hits mostly inhibitors; also: % is scaled to controls: 0 for no effect and ±100 for the full control effect; nearly all actives have a fitted effect of over 55% in size
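Kinetic red-fluorescence monitoring (525/598 nm) tracks WRN helicase activity after 100 nM fluorophore-quencher forked duplex and 2 mM ATP are added to 20 nM enzyme pretreated 15 min at room temperature with compound.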
POLI inh = qHTS for Inhibitors of Polymerase Iota. 1% of 390,000 active. Pol iota fluorescent replication assay, 10 min. Potency, µM (series often up to 115 µM), without a hit: top-dose activity, negative = inhibition, most hits filed as inhibitors. AID 588590, 2011
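Pol iota at 10 nM preincubated 15 min with compounds at room temperature; reaction started with fluorescent substrate, 50 nM final. Fluorescence read kinetically at 0 and 10 min; buffer-only wells as negative control.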
Pol eta inh-1 = qHTS for Inhibitors of Polymerase Eta | DNA polymerase eta (Homo sapiens), Q9Y253 | recombinant Pol eta, fluorescent DNA replication assay | Potency, µM (titrated, usually from 114 µM), without a hit: at the highest dose activity change, negative = inhibition, actives largely listed as inhibitors | 1.2% of 390,000 active; also: % is scaled to controls: 0 for no effect and ±100 for the full control effect
Target sequence (Q9Y253 whole entry, looked up): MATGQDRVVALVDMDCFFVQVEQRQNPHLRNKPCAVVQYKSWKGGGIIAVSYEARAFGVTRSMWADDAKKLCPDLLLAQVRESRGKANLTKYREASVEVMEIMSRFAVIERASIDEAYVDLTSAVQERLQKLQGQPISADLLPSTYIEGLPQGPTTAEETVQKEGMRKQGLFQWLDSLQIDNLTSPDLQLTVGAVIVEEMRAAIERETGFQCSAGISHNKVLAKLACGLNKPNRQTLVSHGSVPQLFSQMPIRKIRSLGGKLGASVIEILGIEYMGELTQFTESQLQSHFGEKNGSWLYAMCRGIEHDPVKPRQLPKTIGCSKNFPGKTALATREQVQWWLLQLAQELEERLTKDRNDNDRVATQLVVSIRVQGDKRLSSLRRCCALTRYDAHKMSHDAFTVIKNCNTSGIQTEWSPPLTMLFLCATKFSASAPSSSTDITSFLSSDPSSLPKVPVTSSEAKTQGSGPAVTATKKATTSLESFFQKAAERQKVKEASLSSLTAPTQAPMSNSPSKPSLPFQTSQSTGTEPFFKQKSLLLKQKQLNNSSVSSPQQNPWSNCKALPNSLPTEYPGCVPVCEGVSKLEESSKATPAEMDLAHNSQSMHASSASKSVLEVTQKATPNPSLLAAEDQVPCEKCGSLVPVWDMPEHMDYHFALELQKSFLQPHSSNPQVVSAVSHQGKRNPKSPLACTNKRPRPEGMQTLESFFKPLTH
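Pol eta at 10 nM preincubated with compounds 15 min at room temperature; reaction started with fluorescent substrate (50 nM final) and read kinetically at 0 and 10 min.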
Pol beta inh = qHTS Assay for Inhibitors of DNA Polymerase Beta; P06746; Pol beta primer extension/strand displacement, fluorescence kinetic; Potency, µM (highest dose often 114 µM), for inactives: at the top dose activity change, negative = inhibition, most hits filed as inhibitors; 1.3% of 340,000 active; AID 485314, 2010; also: % is scaled to controls: 0 for no effect and ±100 for the full control effect
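Human Pol beta at 10 nM; strand-displacement substrate 50 nM final. Compound exposure 15 min at room temperature before start, reaction 10 min at room temperature.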
FEN1 inh-1 = qHTS Assay for the Inhibitors of Human Flap endonuclease 1 (FEN1); P39748; Recombinant FEN1 flap cleavage, fluorescence, 15 min; Potency, µM (highest dose often 114 µM), for the others: at the highest dose activity change, negative = inhibition, usual class: inhibitors; 0.35% of 390,000 active; also: % is scaled to controls: 0 for no effect and ±100 for the full control effect; nearly all actives have a fitted effect of over 65% in size
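Read-out was taken twice, immediately and after 15 min, following addition of 50 nM substrate to 10 nM FEN1 that had sat with test compound for 15 min at room temperature. Curves came from a four-parameter Hill model.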
PGK validate = qHTS for inhibitors of Phosphogylcerate Kinase: Hit Validation Screen. shares compounds with Pol kappa inh-1. AID 686980, 2013. 79% of 500 active. Potency, µM (highest dose often 57.5 µM), for the others: at the highest dose activity change, negative = inhibition, actives largely listed as inhibitors. TbPGK coupled GAPDH assay, Kinase-Glo luminescence; also: % is scaled to controls: 0 for no effect and ±100 for the full control effect; nearly all actives have a fitted effect of over 65% in size
Pol iota confirm = qHTS for Inhibitors of Polymerase Iota: Confirmatory Assay for Cherry-picked Compounds; shares compounds with Pol kappa inh-1; Pol iota primer extension, TAMRA/BHQ fluorescence; Potency, µM, hits mostly inhibitors; 77% of 1,500 active; AID 720496, 2013
Pol kappa inh-2 = qHTS for Inhibitors of Polymerase Kappa: Confirmatory Assay for Cherry-picked Compounds. shares compounds with Pol eta inh-1. purified Pol-kappa, fluorescent strand-displacement substrate. Potency, µM, actives largely listed as inhibitors. 76% of 920 active
Pol eta inh-2 = qHTS for Inhibitors of Polymerase Eta: Confirmatory Assay for Cherry-picked Compounds. AID 720502, 2013. Potency, µM, hits mostly inhibitors. 64% of 2,600 active. shares compounds with Pol eta inh-1. Pol eta primer extension, TAMRA/BHQ fluorescence, 10 min
FEN1 inh-2 = qHTS Assay for the Inhibitors of FEN1: Confirmatory Assay for Cherry-picked Compounds | shares compounds with FEN1 inh-1 | Potency, µM, usual class: inhibitors | 79% of 880 active | FEN1 flap cleavage, TAMRA/BHQ2 fluorogenic DNA substrate; also: nearly all actives have a fitted effect of over 60% in size
WRN helicase inh-2 = qHTS for Inhibitors of WRN Helicase: Confirmatory Assay for Cherry-picked Compounds | AID 720497, 2013 | Potency, µM (series often up to 57.1 µM), inactives show at the highest dose activity, negative = inhibition, actives largely listed as inhibitors | 63% of 610 active | shares compounds with WRN helicase inh-1 | WRN helicase DNA unwinding, fluorescence kinetic; also: nearly all actives have a fitted effect of over 65% in size
TO displacement = qHTS for Inhibitors of WRN Helicase: Thiazole Orange DNA Binding Counterscreen. AID 720499, 2013. Potency, µM (series often up to 57.1 µM), without a hit: at the top dose activity change, negative = inhibition, hits mostly inhibitors. thiazole orange DNA binding displacement, fluorescence. shares compounds with WRN helicase inh-1. 10% of 610 active;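 also: drop in dye fluorescence marks compound binding to DNA; % is scaled to controls: 0 for no effect and ±100 for the full control effect; nearly all actives have a fitted effect of over 60% in size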
BLM helicase inh = qHTS for Inhibitors of WRN Helicase: BLM Helicase Counterscreen for WRN Inhibitors | shares compounds with WRN helicase inh-1 | Recombinant BLM helicase DNA unwinding, red fluorescence | Potency, µM (series often up to 57.1 µM), inactives show top-dose activity change, negative = inhibition, actives largely listed as inhibitors | 60% of 610 active; also: nearly all actives have a fitted effect of over 60% in size
* = called active by the depositor; u = inconclusive; x = no result given; ! = not confirmed by another sample; [ ] = another dose, or the depositor's remark. Calls follow the shape of the dose curve; as a rule, active = well fitted curve in the direction sought with a large enough effect; inconclusive = small, poorly fitted or top-dose-only effect, or another doubt; inactive = no such curve, though single readings can be large; an effect the other way counts as inactive or inconclusive. Potency is read from the fitted curve at half-maximal effect.

SMILES | Pol kappa inh-1 | WRN helicase inh-1 | POLI inh | Pol eta inh-1 | Pol beta inh | FEN1 inh-1 | Pol iota confirm | Pol kappa inh-2 | Pol eta inh-2 | WRN helicase inh-2 | TO displacement | BLM helicase inh | others
COc1cc(NS(=O)(=O)c2ccc(NC(=S)NC(=O)/C=C/c3ccco3)cc2)ncn1 | 7.1µM* | 14µM* | u | 2.2µM* | 18µM* | 13µM* | 17* | x | 4.3* | 15µM* | -22% | 15µM* | PGK validate=4.6µM*;FEN1 inh-2=60*
COc1cccc2c1C(=O)c1c(O)c3c(c(O)c1C2=O)C[C@@](O)(C(=O)CO)C[C@@H]3OC1CC(N)C(O)C(C)O1 (some centres undefined) | 11µM*! | 3µM* | 35µM* | 5µM* | x | 6.3µM* | 17* | 9.5* | 60* | 17µM* | 96% | 27µM* | FEN1 inh-2=34*
O=C(CSc1nc2c([nH]c3ccccc32)c(=O)n1-c1ccccc1)Nc1ccc(Cl)c(Cl)c1 | -7%[60.1 µM] | x | -17% | 13% | 1% | 11% | x | x | x | x | x | x
COc1ccc(C)cc1NC(=O)c1ccc2c(SCC(=O)O)c3c(nc2c1)CCCC3 | -7% | -9% | -15% | 12% | -9% | -16% | x | x | x | x | x | x
Cc1ccc2c(Sc3ccccc3)c(C(=O)NCc3ccccc3F)[nH]c2c1 | -1% | x | -7% | -9% | 0% | -3% | x | x | x | x | x | x
CC1=NN(c2ccccc2)C(=O)C1/C=C1\NC(=S)NC1=O (centres undefined) | 25µM* | 28µM* | u | 3.2µM* | -5% | 79µM* | 47* | 7.5* | 24* | 8.6µM* | -23% | 17µM*
CC(=O)NN1C(=O)c2ccc(Oc3ccc([N+](=O)[O-])cc3)cc2C1=O | -15% | -18% | 69% | 1% | 17% | -4% | x | x | x | x | x | x
CC1=NN(c2ccc(F)cc2)C(=O)C1C(c1cccc(O)c1)c1c(C)[nH]n(-c2ccc(F)cc2)c1=O (centres undefined) | -1% | u | -91% | -15% | -3% | -29% | x | x | x | -18% | -20% | -14%
Cc1ccc(CNC(=O)CCS(=O)(=O)c2ccc(Br)cc2)cc1 | 22µM* | 25µM* | 16µM* | 10µM* | 7.9µM* | -4% | 38* | x | 27* | 3.8µM* | 5.4µM* | 2.2µM* | PGK validate=6.5µM*
Cc1ccc(Cl)cc1N1CCN(C(=O)c2cc(S(=O)(=O)N3CCC(C)CC3)cn2C)CC1 | -11%[60.1 µM] | x | 6% | -5% | u | 4% | x | x | x | x | x | x
COc1cc(/C=C2\CCc3c2nc2ccccc2c3C(=O)O)cc(OC)c1OC | 45µM* | 32µM* | 10µM* | 3.2µM* | 3.2µM* | 50µM* | 21* | x | 15* | 19µM* | u | 19µM*
O=C1/C(=C/C=C/c2ccco2)SC(=S)N1NS(=O)(=O)c1ccccc1 | 4.5µM* | 8.9µM* | 1.8µM* | 1.1µM* | u | 4µM* | 2.7* | x | 1.7* | 4.8µM* | -18% | 7.6µM* | PGK validate=4.1µM*;FEN1 inh-2=17*
O=C(COC(=O)c1ccc(O)cc1O)Nc1ncc(Cl)cc1Cl | -17% | -4%[11.6 µM] | -9% | u | x | -4% | x | x | u | x | x | x
O=[N+]([O-])c1cccc(-c2nc3ccc([N+](=O)[O-])cc3[nH]2)c1 | -8% | -12% | -16% | u | -1% | u | x | x | x | x | x | x
O=C(Nc1cccc(-c2cnc3ccccc3n2)c1)c1cccc(NC(=O)c2ccco2)c1 | -22% | u | 14% | 6% | u | -26% | x | x | x | -29% | 1% | u
CCc1cc(=O)oc2cc(C)c(CN3CCCC3)c(O)c12 | 8.9µM* | 32µM* | 3.2µM* | 22µM* | 7.9µM* | 25µM* | u | 24* | 30* | 15µM* | 24µM* | 3.8µM*
COc1ccc(OC)c(N2C(=O)[C@@H]3C(c4ccccc4Cl)=NO[C@@H]3C2=O)c1 | 20µM* | 40µM* | 3.5µM* | 1.3µM* | -88% | 50µM* | 17* | x | 17* | 22µM* | u | 17µM* | PGK validate=5.8µM*
O=C(NC(c1ccco1)c1cc(Cl)c2cccnc2c1O)c1ccsc1 (centres undefined) | x | x | x | x | x | x | x | x | x | x | x | x | FEN1 inh-2=u
O=C(O)c1cc(-c2ccc(/C=C3\NC(=O)N(c4ccc(Cl)cc4)C3=O)o2)ccc1Cl | 10µM* | 35µM* | 10µM* | 3.5µM* | 6.3µM* | u | 21* | 17* | 5.4* | 6.8µM* | u | 24µM* | PGK validate=21µM*
CN1CCN(c2ncc3nc(-c4cc(F)cc(F)c4)c(=O)n(CCc4ccccc4)c3n2)CC1 | 5%[60.1 µM] | x | x | x | x | x | x | x | x | x | x | x
O=c1cc2oc3cc(O)c(O)cc3c(-c3ccccc3[N+](=O)[O-])c-2cc1O | 0.79µM* | 0.75µM* | u | 0.79µM* | 0.32µM* | u | 0.75* | x | 2.1* | 0.38µM* | u | 0.22µM* | PGK validate=0.29µM*;FEN1 inh-2=u
CCN1C(=O)/C(=C/c2cn(-c3ccccc3)nc2-c2cccnc2)SC1=S | 3% | 8% | -2% | -19% | x | -3% | x | x | x | x | x | x
